This is an account of results in PubChem BioAssay (NCI).

The structures appear in SMILES notation. About 83,000 compounds went through this panel and 20% of them were active in at least one assay; those are over-represented in the sample as a whole.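 Values shown are percent growth following 48 h exposure of cells in 96-well plates to a single concentration of compound; below 10 was considered active.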 A number with no mark means an inactive call. Activity calls are given as the source filed them.

Some test systems named below: RPMI-8226 leukemia; OVCAR-8 ovarian; OVCAR-5 ovarian; OVCAR-4 ovarian; SK-OV-3 ovarian; IGROV1 ovarian; OVCAR-3 ovarian; HS 578T breast; NCI/ADR-RES ovarian; T-47D breast; BT-549 breast; MDA-MB-435 melanoma; SW-620 colon; HCT-116 colon; HCC-2998 colon; KM12 colon; MCF7 breast.
What all share (assay): NCI-60 one-dose screen, 48 h (100 = growth as untreated, 0 = no growth, -100 = all killed)
What all share (settings): 10 µM unless noted

Consider `C=C1C[C@@]2(C)C(CC[C@]3(C)C2CC=C2C4CC(C)(C)C[C@@H](OC(=O)/C(C)=C\C)[C@]4(C(=O)O)CC[C@]23C)C(C)(C)C1=O` (some centres not stated), for which the growth in the test on RPMI-8226 leukemia is -15.6% (active); in the test with OVCAR-8 ovarian, 15%; with OVCAR-5 ovarian, 7.88% (active); in the test with OVCAR-4 ovarian it was 39.4%; in the test with SK-OV-3 ovarian, 86.2%; with IGROV1 ovarian, 1.07% (active). Moreover, the growth was -16.8% (active) in the test on OVCAR-3 ovarian; 51.3% with HS 578T breast; 9.03% (active) with NCI/ADR-RES ovarian; -11.3% (active) in the test with T-47D breast; -19.7% (active) in the test on BT-549 breast; -12.4% (active) in the test on MDA-MB-435 melanoma. Moreover, the growth in the test with SW-620 colon was -29.1% (active); in the test on HCT-116 colon, -78.5% (active); in the test on HCC-2998 colon, -79.9% (active); with KM12 colon, 3.05% (active).
On to `O=C1N(Cc2ccccc2Cl)c2ccccc2C12NN=C(c1ccccc1)S2` (configuration not stated), for which the growth is 66.3% in the test with RPMI-8226 leukemia; 45.8% in the test with OVCAR-8 ovarian; 78.6% in the test with OVCAR-5 ovarian; 51.8% in the test with OVCAR-4 ovarian; 83.2% in the test on SK-OV-3 ovarian; 61.7% in the test with IGROV1 ovarian. Also, the growth was 68.7% with OVCAR-3 ovarian; 69.6% with HS 578T breast; 45.2% in the test with NCI/ADR-RES ovarian; 72.3% in the test on T-47D breast; 70% with BT-549 breast; 68.5% in the test with MDA-MB-435 melanoma. In addition, the figures for the growth in the test with SW-620 colon, with HCT-116 colon and in the test on HCC-2998 colon were 47.6%, 43% and 73.7%, respectively.
Turning to `N=c1nc(N2CCCCC2)cc(N)n1O`, the growth was 109% in the test on RPMI-8226 leukemia; 103% in the test with OVCAR-8 ovarian; 103% with OVCAR-5 ovarian; 92.5% with OVCAR-4 ovarian; 103% with SK-OV-3 ovarian; 118% with IGROV1 ovarian. Besides, the growth in the test with OVCAR-3 ovarian is 112%; in the test on HS 578T breast, 109%; with NCI/ADR-RES ovarian, 122%; with T-47D breast, 100%; in the test with BT-549 breast it was 106%; in the test with MDA-MB-435 melanoma, 107%. Further, the growth with SW-620 colon is 109%; with MCF7 breast it was 84.2%; in the test with HCT-116 colon it was 106%; with HCC-2998 colon, 105%; in the test with KM12 colon, 107%.
In the case of `NC(CCC(=O)NC(CS)C(=O)NCC(=O)O)C(=O)O` (configuration not stated), the growth with RPMI-8226 leukemia was 74.2%; in the test with OVCAR-8 ovarian it was 98.7%; with OVCAR-5 ovarian it was 97.6%; with OVCAR-4 ovarian, 108%; with SK-OV-3 ovarian, 116%; in the test on IGROV1 ovarian it was 98.1%. Further, the growth is 110% in the test on OVCAR-3 ovarian; 107% with HS 578T breast; 107% in the test with NCI/ADR-RES ovarian; 119% in the test on BT-549 breast; 106% with MDA-MB-435 melanoma; 103% in the test on SW-620 colon. Further, the growth is 103% in the test on MCF7 breast, 114% in the test with HCT-116 colon, 60% in the test on HCC-2998 colon and 108% in the test with KM12 colon.
Turning to `COc1ccc(C2=NNC(c3ccc(Oc4nc5c(c(=O)n(C)c(=O)n5C)n4C)c(OC)c3)C2)cc1` (configuration not stated), the growth is 80.4% in the test on RPMI-8226 leukemia; 94.4% with OVCAR-8 ovarian; 102% in the test with OVCAR-5 ovarian; 98.1% with OVCAR-4 ovarian; 117% with SK-OV-3 ovarian; 105% in the test on IGROV1 ovarian. The growth in the test on OVCAR-3 ovarian was 108%; in the test on HS 578T breast, 89.4%; in the test with NCI/ADR-RES ovarian, 87.2%; with T-47D breast, 86.3%; in the test with BT-549 breast it was 88.6%; in the test with MDA-MB-435 melanoma, 93%. The growth with SW-620 colon was 109%; in the test with MCF7 breast, 87.6%; with HCT-116 colon, 98.2%; in the test on HCC-2998 colon, 102%; with KM12 colon, 97.6%.
On to `Cn1c(=O)c2c(nc(N/N=C/c3ccccc3Cl)n2C)n(C)c1=O`, for which the growth is 111% with RPMI-8226 leukemia; 98.6% with OVCAR-8 ovarian; 95.7% in the test on OVCAR-5 ovarian; 115% in the test on OVCAR-4 ovarian; 110% in the test with SK-OV-3 ovarian; 102% in the test on IGROV1 ovarian. For the same compound, the growth was 119% in the test on OVCAR-3 ovarian; 137% with HS 578T breast; 97.3% in the test on NCI/ADR-RES ovarian; 105% in the test on T-47D breast; 102% in the test with BT-549 breast; 109% in the test on MDA-MB-435 melanoma. The growth in the test with SW-620 colon is 108%; with MCF7 breast, 96.2%; in the test with HCT-116 colon it was 97.5%; in the test on KM12 colon, 140%.
Regarding `Oc1ccc(-c2nnc3c4[nH]ccc4ncn23)cc1`, the growth in the test on RPMI-8226 leukemia is 97.7%; in the test on OVCAR-8 ovarian it was 99.6%; in the test on OVCAR-5 ovarian it was 113%; in the test on OVCAR-4 ovarian, 102%; with SK-OV-3 ovarian it was 99.7%; with IGROV1 ovarian, 84%. Besides, the growth is 107% with OVCAR-3 ovarian; 95% in the test with HS 578T breast; 93.4% in the test with T-47D breast; 89.2% in the test on BT-549 breast; 97.5% in the test with MDA-MB-435 melanoma; 108% in the test with SW-620 colon. Besides, the growth is 92.1% in the test with MCF7 breast, 88.8% with HCT-116 colon, 105% with HCC-2998 colon and 104% with KM12 colon.
Consider `CS(=O)(=O)c1ccc(Cl)c([N+](=O)[O-])c1`, for which the growth with RPMI-8226 leukemia was 70.3%; in the test on OVCAR-8 ovarian, 107%; in the test with OVCAR-5 ovarian it was 108%; with OVCAR-4 ovarian, 111%; with SK-OV-3 ovarian, 104%; in the test with IGROV1 ovarian, 38.5%. The growth was 9.6% (active) with OVCAR-3 ovarian; 73.3% with HS 578T breast; 101% in the test on NCI/ADR-RES ovarian; 104% in the test with T-47D breast; 111% in the test with BT-549 breast; 99.1% with MDA-MB-435 melanoma. Also, the growth is 67.9% in the test with SW-620 colon; 107% in the test with MCF7 breast; 105% in the test on HCT-116 colon; 109% with HCC-2998 colon; 75.3% in the test on KM12 colon.
Take `Cc1cc(O)ccc1Sc1ccccc1[N+](=O)[O-]`: the growth is 82.5% in the test with RPMI-8226 leukemia; 97.1% in the test on OVCAR-8 ovarian; 99.6% with OVCAR-5 ovarian; 90% in the test with OVCAR-4 ovarian; 101% in the test on SK-OV-3 ovarian; 90.6% in the test on IGROV1 ovarian. Also, the growth with OVCAR-3 ovarian is 96.1%; with HS 578T breast, 80%; in the test with NCI/ADR-RES ovarian, 83%; in the test on T-47D breast, 98.7%; in the test with BT-549 breast it was 93.2%; in the test with MDA-MB-435 melanoma it was 57.7%. Moreover, the growth is 90.2% in the test with SW-620 colon; 118% in the test on MCF7 breast; 98.1% with HCT-116 colon; 97.5% in the test on HCC-2998 colon; 91.1% in the test with KM12 colon.
